Source: PubChem (National Center for Advancing Translational Sciences (NCATS))
LASV entry inh = blocks Lassa virus binding to or entry into cells; Lassa virus pseudotype entry inhibition, cell reporter; Potency, µM (doses to about 37.9 µM), for inactives: top-dose activity change, negative = inhibition, usual class: inhibitors; actives 1.2% (n = 300,000); calls by dose curve; tested in HEK293 cells; also: potency is read from the fitted curve at half-maximal effect; % is scaled to controls: 0 for no effect and ±100 for the full control effect; nearly all actives have a fitted effect of over 50% in size
Shiga toxin inh = Shiga toxin inhibition | actives 9.2% (n = 290,000) | Vero cells, Shiga toxin protein synthesis inhibition reporter | AID 2315 | inhibition, % at 38.7 µM; in the data active = inhibition mostly above about 28%, no sharp cut-off; inactive = mostly below about 43%; also: 0% is about no effect
MARV entry inh = blocks Marburg virus binding to or entry into cells; Marburg virus pseudotyped entry inhibition, cell reporter; Potency, µM (top dose mostly 37.8 µM), for the others: top-dose activity change, negative = inhibition, most hits filed as inhibitors; actives 1.8% (n = 300,000); calls by dose curve; tested in HEK293 cells; also: potency is read from the fitted curve at half-maximal effect; % is scaled to controls: 0 for no effect and ±100 for the full control effect
Pf growth 48h = inhibits P. falciparum growth in the first generation, 48 h | P. falciparum luciferase growth in erythrocytes, 48 h | Potency, µM (doses to about 28.7 µM), without a hit: at the top dose activity change, negative = inhibition, hits mostly inhibitors | actives 5.9% (n = 310,000); also: potency is read from the fitted curve at half-maximal effect; % is scaled to controls: 0 for no effect and ±100 for the full control effect
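Firefly luciferase activity from engineered P. falciparum reports growth; inhibitors lower the luminescent signal. Cultures contained 2% hematocrit erythrocytes at 0.1% final parasitemia.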
Pf growth 96h = inhibits malaria parasite growth, 96 h | P. falciparum luciferase reporter growth, 96 h | Potency, µM (titrated, usually from 28.7 µM), for inactives: top-dose activity change, negative = inhibition, hits mostly inhibitors | actives 6.9% (n = 320,000); also: potency is read from the fitted curve at half-maximal effect; % is scaled to controls: 0 for no effect and ±100 for the full control effect
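Plates of compound plus infected erythrocytes (2% hematocrit, 0.05% parasitemia final) incubate 96 hours, 37 C, 5% CO2. Detection reagent added; reduced luminescence from the parasites' luciferase reporter flags inhibition.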
CHX counter = counter-screen for Shiga toxin inhibitors: cycloheximide protein synthesis inhibition; cell reporter, cycloheximide protein synthesis inhibition counterscreen; max response, %; actives 12% (n = 300,000); AID 2314; in the data active = max response mostly above about 13%, no sharp cut-off; inactive = mostly below about 14%; also: read at 38.3 µM for the half of the compounds with a filed dose; 0% is about no effect
Numbers without * were called inactive; i = inactive; u = inconclusive; x = no result given; [ ] = another dose, or the depositor's remark. Rows were chosen to be rich in hits. Some 19% of all compounds tested hit in one or more screens of this group. Unless noted, calls follow the shape of the dose curve; as a rule, active = well fitted inhibition curve with a large enough effect; inconclusive = small, poorly fitted or top-dose-only effect, or another doubt; inactive = no such curve, though single readings can be large or run the other way.

SMILES	LASV entry inh	Shiga toxin inh	MARV entry inh	Pf growth 48h	Pf growth 96h	CHX counter
O=C(COC(=O)c1ccc(S(=O)(=O)N2CCCC2)cc1)Nc1ccccc1	1%	x	2%	-9%	-5%	x
N#CC[C@H](Cc1ccccc1)N1CC[C@@H](NC(=O)OCc2ccccc2)CCC1=O	x	9	x	1%	3%	1
CCOC(=O)c1c(C)[nH]c(C)c1S(=O)(=O)NCC(=O)N(C)c1ccc(C)c(C)c1	5%[46.1 µM]	x	x	x	x	x
CNC(=O)c1ccc(-c2ccc(F)cc2)s1	11%	49	u	x	-74%	31
COc1cc(C(=S)N2CCOCC2)ccc1OC(=O)c1cc([N+](=O)[O-])cc([N+](=O)[O-])c1	14%	-11	27%	12%	u	-8
CCSC1(SCC)N=C(N)C2(C#N)C(c3ccccc3)NC(C)=C(C)C12C#N (stereo unspecified)	-8%	-22	-12%	2%	9%	0
COc1ccc(C2CC(=O)C(CS(=O)(=O)c3ccccc3)C(=O)C2)cc1 (stereo unspecified)	-16%	-2	5%[46.1 µM]	11%	124%	6
Cc1nnc(Nc2ccc3c(c2)OCO3)c2ccccc12	-7%	114*	27%	82%	u	20
O=C(Cn1nnc2ccccc21)c1ccc([N+](=O)[O-])cc1	x	13	x	18%	13%	5
CC(=O)c1sc(NCc2ccccc2)nc1C	u	43	16%[46.1 µM]	34%	2%	31*
CC(C)c1cc(C(=O)NCCc2ccccc2)no1	x	72*	x	i	0%	47*
CCN1CCN(Cc2ccc(NC(=O)c3cc(NC(=O)c4cnn(-c5ccccc5)c4N)cc(OC)c3)cc2C(F)(F)F)CC1	x	6	x	1.9µM*	0.83µM*	-2
O=C(OCC#CCSc1nc2ccccc2o1)c1cc2ccccc2o1	14%	32	25%	32%	21%	15*
COc1ccc(/C=N/NC(=S)Nc2ccccc2)cc1COc1ccc(F)cc1F	1.6µM*	17	u	u	u	2
COc1ccccc1CC(=O)N1CCN(c2ccc(F)cc2)CC1	-7%	x	u	x	x	x
CN(C)CCNC(=O)C(c1ccccc1)c1ccccc1	x	-11	x	u	-11%	-1
Cc1onc(-c2ccccc2)c1-c1ccc(S(N)(=O)=O)cc1	x	69*	x	u	u	38*
CCOCCc1nnc(NC(=O)C2CC(=O)N(CCc3ccc(F)cc3)C2)s1 (stereo unspecified)	8%	-1	-2%[46.1 µM]	-6%	-7%	4
CN(C(=O)c1c[nH]c(=O)cc1C(F)(F)F)c1ccc(Cl)c(Cl)c1	-15%[46.1 µM]	17	u	12µM*	-108%	-2
CCOc1ccc(NC(=O)C2CCCN(S(=O)(=O)c3c(C)noc3C)C2)cc1 (stereo unspecified)	-20%[46.1 µM]	-14	u	7%	-28%	-5
CCOc1ccc(NC(=O)C2(c3ccc(OC)c(OC)c3)CCCC2)cc1	-4%	-7	u	u	1.7µM*	-4
O=C(CSc1nnc(-c2ccco2)n1-c1ccccc1)NCC1CCCO1 (stereo unspecified)	-2%	11	9%	20%	4%	1
CCOCc1cn(CC(=O)c2ccc([N+](=O)[O-])cc2)c(C)nc1=N	19%	-18	-6%	1µM*	x	-3
COc1ccc(-n2c(Cc3cccn3C)nnc2SCC(=O)NCC2CCCO2)cc1 (stereo unspecified)	x	10	1%	-23%	-38%	-2
CCN1CCN(Cc2ccc(NC(=O)c3ccc(C)c(NC(=O)C(=O)c4c[nH]c5ccccc45)c3)cc2C(F)(F)F)CC1	x	-17	x	0.37µM*	0.41µM*	-11
CCOc1cncc(/C=C/CCNC)c1	x	16	x	x	x	5
O=C(c1ccccc1)c1ccc2ccccc2c1	3%[46.1 µM]	x	6%[46.1 µM]	x	x	x
O=C1CC(N2CCN(Cc3ccc4c(c3)OCO4)CC2)C(=O)N1Cc1ccc(N2CCCC2=O)cc1 (stereo unspecified)	-2%	-12	2%[46.1 µM]	u	9.3µM*	-3
